Data on 90 compounds can be found in PubChem BioAssay AID504621 (Broad Institute, 2011).

Screen size: about 310,000 compounds; about 970 (0.31%) were called active. What follows is part of a selection rich in actives, with near analogues and random picks from the rest. Unmarked numbers belong to inactive results.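 How the source made its calls: active means every replicate shows inhibition above about 80%, whatever the replicate mean (limit read from the data); inconclusive means mean inhibition reaches the set limit but some replicate falls short; inactive means the rest.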

By inhibition is commonly meant the relative decrease from the control value, in per cent.

The nature of the assay: reduced ATP signal of yeast carrying P. falciparum Hsp90 – S. cerevisiae, BacTiter-Glo luminescence, single point, set 2, antimalarial PfHsp90 inhibitor project, primary screen (AID 504621).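 Further: yeast relying on Plasmodium falciparum Hsp90 in place of its own; 0% = DMSO neutral controls and 100% = 20 µM radicicol positive controls.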 Conditions: S. cerevisiae expressing PfHsp90, growth, 48 h, at 9.4 µM, active compounds read high, yeast lacking PDR1 and PDR3 efflux regulators.
Take `O=C(Nc1ccc(S(=O)(=O)N2CCOCC2)cc1)C1CCN(S(=O)(=O)c2ccc(Cl)cc2)CC1`: the inhibition was -11.4%.

On to `Cc1ccc(S(=O)(=O)N2CCN(C(=O)COC(=O)/C=C/c3cccc(Cl)c3)CC2)c(C)c1`, for which the inhibition was 4.86%.

Take `Cc1cc(N=Nc2ccc3ccccc3c2)ccc1O`: the inhibition was 107% (active).

Consider `CN(C(=O)c1cccc(NC(=O)Cc2ccc(NC(=O)C3CCCN(C(=O)C4CCCC4)C3)cc2)c1)C1CCC1` (stereo not given), for which the inhibition is 3.19%.

For `COc1ccc(Nc2ccc3ccccc3c2)cc1`, the inhibition is -39%.

Regarding `COc1ccc2c(c1)c(=Cc1ccc(N(C)C)cc1)c1cc(-c3ccccc3)[n+](C)n12`, the inhibition is 114% (active).

In the case of `O=[N+]([O-])c1ccc(NS(=O)(=O)c2ccccc2)c(Cl)c1`, the inhibition was -12%.

Turning to `CC1(C)C2CCC1(C)C(OC(=O)c1ccc(O)cc1)C2` (stereo not given), the inhibition was 11.7%.

Consider `COc1ccc(CCNC(=O)COc2cc(C)cc3oc(=O)c(C)c(C)c23)cc1OC`, for which the inhibition is -2.49%.

`CN(C)S(=O)(=O)Oc1ccccc1C(=O)Nc1ccccc1Cl`: the inhibition is 15.5%.

For the compound `COC(=O)c1ccc(COc2ccc(/C=C/C(=O)c3ccc(OC)c(CSCC(=O)O)c3)cc2OC)cc1`, the inhibition is 1.15%.

Regarding `COc1cccc2oc(CCc3ccccc3)cc(=O)c12`, the inhibition was 8.03%.

With `Cc1cc(NC(=O)C(C)SCC(=O)Nc2cccc(S(=O)(=O)N3CCCCCC3)c2)no1` (stereo not given), the inhibition was -41.5%.

`O=C(Nc1c(Br)cc2c(c1Br)Cc1cc([N+](=O)[O-])ccc1-2)C(Cl)Cl`: the inhibition is -28.5%.

Take `COc1cc(/C=N/O)cc(Br)c1OCc1cccc(Cl)c1`: the inhibition is 121% (active).

On to `CN(C)CCNC(=O)c1ccc(Cl)c2cc3ccccc3nc12`, for which the inhibition was -3.1%.

In the case of `Cc1ccccc1NCC(=O)N/N=C\c1ccc([N+](=O)[O-])s1`, the inhibition is -6.37%.

Regarding `O=S(=O)(NC1CC1)c1ccc(Cl)cc1`, the inhibition is -7.47%.

As to `COc1ccc(CNCCCNCc2ccc(OC)c(OC)c2)cc1OC`, the inhibition was -32.5%.

In the case of `N#CC1=C(N)Oc2cc(N)ccc2C1c1ccccc1` (stereo not given), the inhibition is -6.35%.

As for `COc1ccc2c(c1)C(=O)CC(c1ccccc1)O2` (stereo not given), the inhibition was -30%.

For the compound `COc1ccc(C(=O)N(C)Cc2ccc(OC)c(OC)c2OC)cc1S(=O)(=O)N1CCOCC1`, the inhibition was 5.5%.

In the case of `CN(O)C(=S)c1ccccc1`, the inhibition is 104% (active).

Turning to `CC(=O)N(C1=C(Cl)C(=O)c2ccccc2C1=O)c1ccc(C(=O)O)cc1`, the inhibition was 13.4%.

As for `c1ccc(NCc2cccc3ccccc23)nc1`, the inhibition was 3.43%.

With `CCOc1ccc(S(=O)(=O)N2CCN(C(=O)c3oc4ccccc4c3C)CC2)cc1`, the inhibition is -16.3%.

Consider `CCCCC(=O)NC(c1ccc(OC)c(OC)c1)c1ccc2cccnc2c1O` (stereo not given), for which the inhibition was 25.2%.

Turning to `Cc1cccc(C)c1NC(=O)C(Cl)C(=O)c1ccccc1` (stereo not given), the inhibition was 106% (active).

For `CC1=CC(=NNS(=O)(=O)c2ccc([N+](=O)[O-])cc2)CC(C)(C)C1`, the inhibition is -10.2%.

Consider `COc1cccc2c1C(=O)c1c(O)c3c(c(O)c1C2=O)CC(O)(C(C)=NNC(=O)c1ccc(Cl)c(Cl)c1)CC3OC1CC(N)C(O)C(C)O1` (stereo not given), for which the inhibition is -3.52%.

As to `Oc1c(CN2CCCC2)cc(COCc2ccccc2)c2cccnc12`, the inhibition is 16.4%.

With `Cc1cccc(C=CC(=O)c2ccc(Cl)cc2)c1`, the inhibition is 5.15%.

Regarding `O=C(CC1SCCNC1=O)Nc1ccc(Cl)c(Cl)c1` (stereo not given), the inhibition is 15%.

Regarding `CC(C)c1ccc(C=NNc2ccc([N+](=O)[O-])cn2)cc1`, the inhibition was -14.5%.

As to `O=C(/C(=C/c1cccc(Cl)c1)c1nc2ccccc2[nH]1)c1ccccc1`, the inhibition is 86.9% (active).

On to `Oc1ccc(/C=N/N(Cc2ccccc2)c2ccccc2)cc1`, for which the inhibition is 96.6% (active).

For `O=C(CC(n1cncn1)C(Cl)(Cl)Cl)c1ccc([N+](=O)[O-])cc1` (stereo not given), the inhibition was 123% (active).

Take `Oc1[nH]c2ccccc2c1N=Nc1c(F)c(F)c(F)c(F)c1F`: the inhibition was -34.3%.

Take `COC1C(CO)OC(n2cnc3c(=S)nc(N)[nH]c32)C1O` (stereo not given): the inhibition was 24.5%.

Take `CCOC(=O)C1CCCN(C(=O)CN(c2ccc(OC)cc2)S(=O)(=O)c2c(C)noc2C)C1` (stereo not given): the inhibition is 14.1%.

Consider `C#CCOCCOCCOCCNc1nc(N2CCN(C(=O)Cn3cc(CCO)nn3)CC2)nc(N2CCN(C(=O)[C@H](CCCCN)n3cc(CCCC)nn3)CC2)n1`, for which the inhibition is -9.73%.

Consider `COC(=O)Cn1cc(/C=C/[N+](=O)[O-])c2ccccc21`, for which the inhibition was -17%.

Take `O=S1(=O)CCOC[C@H](Cc2ccccc2)N1Cc1ccccc1Br`: the inhibition is 10.2%.

On to `O=C(Nc1ccccc1)Oc1cccc2cccnc12`, for which the inhibition is 104% (active).

Regarding `Cc1cccc(NC(=S)N2CCC(C(=O)c3ccc(F)cc3)CC2)c1`, the inhibition was -3.65%.

For the compound `Cc1nc2nc(SCC(=O)NCc3ccco3)nn2c(C)c1Cc1ccccc1`, the inhibition was -0.223%.

As to `CN(CC(=O)O)C(=O)c1ccccc1`, the inhibition was 28.8%.

`CSCCC(NC(=O)COc1ccccc1)C(=O)N1CCN(c2cccc(C(F)(F)F)c2)CC1` (stereo not given): the inhibition was 46.4%.

As to `C/C(=N\NC(=O)c1ccccc1F)c1ccccn1`, the inhibition was -13%.

Take `O=S(=O)(Cc1ccc(Cl)cc1Cl)c1ccc(Cl)cc1`: the inhibition is -35.8%.

`COc1ccccc1C(=O)c1ccccc1C(=O)c1ccccc1`: the inhibition is -29.9%.

For the compound `CC(=O)Nc1ccc(S(=O)(=O)Nc2ccc(N3CCCCC3)cc2)cc1`, the inhibition is 26.6%.

In the case of `Oc1ccc(N=Nc2nccs2)c(O)c1`, the inhibition was 4.56%.

As to `Cc1[nH]n(-c2ccc([N+](=O)[O-])cc2)c(=O)c1C=NCCN1CCN(C(=O)c2ccccc2F)CC1`, the inhibition was 86.9% (active).

For `COc1ccc(CNCCCn2cnc3c(OCc4ccccc4)ncnc32)cc1`, the inhibition was 21.9%.

In the case of `C[C@@H]1C[C@@H]2O[C@H]2/C=C\C=C\C(=O)Cc2c(Cl)c(O)cc(O)c2C(=O)O1`, the inhibition is 95% (active).

Turning to `O=C(/C=C/c1ccc(Cl)c([N+](=O)[O-])c1)c1ccc(O)cc1`, the inhibition is 12.9%.

Turning to `Cc1cccc(C)c1NC(=O)CN(C)C(=O)CCC(=O)c1ccccc1`, the inhibition was 3.14%.

For `Cc1cccc(C)c1NC(=O)C(c1ccccc1)N1CC(=O)Nc2ccccc21` (stereo not given), the inhibition was -3.52%.

`COCC(=O)N(C)[C@H]1C[C@H]2c3cc(Oc4ccccc4C)ccc3CCN2C(=O)[C@H]1[C@H](C)O`: the inhibition is -8.3%.

On to `O=C(CSc1ccc(-c2ccco2)nn1)Nc1cccc(F)c1`, for which the inhibition is -6.54%.

Take `CCOC(=O)c1ccc(N2C(=O)CC(N3CCC(C(=O)OCC)CC3)C2=O)cc1` (stereo not given): the inhibition is 94.1% (active).

Turning to `O=S(=O)(Nc1ccc2ccccc2c1)N1CCCCC1`, the inhibition is 2.41%.

As for `O=C1C=C(c2ccc(Cl)cc2)C(=O)N1Nc1ccccc1`, the inhibition was 134% (active).

`CN(/N=C/c1ccccc1)C(=S)c1ccccc1`: the inhibition was -15.5%.

With `CCN(CC)CCCC(C)n1c2nc(=O)[nH]c(=O)c-2nc2cc(Cl)ccc21` (stereo not given), the inhibition was -9.23%.

Take `Cc1ccc(S(=O)(=O)c2cc3c(=O)n4cccc(C)c4nc3n(CCc3ccccc3)c2=N)cc1C`: the inhibition was 0.767%.

As for `COc1ccc(CCN2CC(C(=O)OCC(=O)NCc3ccccc3Cl)CC2=O)cc1OC` (stereo not given), the inhibition is -2.54%.

For `CC(C)N(C(=O)[C@H]1C[C@H](CC(=O)NC(C)(C)C)C(=O)N2CCc3c([nH]c4ccc(Cl)cc34)[C@]12C)C(C)C`, the inhibition was 21.3%.

On to `CCCCNC(=O)C(C)N(CCN(C)C)C(=O)CCCCCN1C(=O)NC(c2ccc(Cl)cc2)C(C(=O)OCc2ccccc2)=C1C` (stereo not given), for which the inhibition was -0.725%.

Consider `CCC(=O)/C(=C(/O)c1ccccc1)c1nc2ccccc2[nH]1`, for which the inhibition was -12.2%.

Regarding `OCc1ccc(OCCCOc2cccc3cccnc23)cc1`, the inhibition is 24.6%.

For the compound `O=C(O)CC1=C(Nc2ccccc2)C(=O)N(c2ccccc2)C1c1ccc(Cl)cc1` (stereo not given), the inhibition is -10.5%.

`CC(C=Cc1ccccc1)=NNS(=O)(=O)c1ccc([N+](=O)[O-])cc1`: the inhibition is -1.29%.

With `Oc1ccccc1/C=N/n1c(-c2cccs2)n[nH]c1=S`, the inhibition is -9.75%.

Consider `COc1ccc(-c2nc3cc(C)ccn3c2NC2CCCCC2)cc1SC1CCCCC1`, for which the inhibition was 9.74%.

Take `Oc1ccccc1C1=NN(c2ccccc2)C(c2ccccc2)C1` (stereo not given): the inhibition was 106% (active).

Consider `COc1cccc(/C=N/Nc2ncc(C(F)(F)F)cc2Cl)c1O`, for which the inhibition was 91.5% (active).

Take `O=[N+]([O-])c1ccc(C=Nc2ccc(Cl)cc2Cl)s1`: the inhibition is 110% (active).

For the compound `Cc1ccc(OCCCn2c(=O)oc3ccccc32)cc1`, the inhibition is -16.3%.

On to `CN(C)C(=S)N=c1ssc(=S)n1Cc1ccco1`, for which the inhibition is -41.1%.

`CSc1nnc(NC(=O)c2nc(S(=O)(=O)Cc3ccc(C)cc3)ncc2Cl)s1`: the inhibition was 11.8%.

With `COc1ccc(CC(=O)NC(C)c2ccc(Cl)c(Cl)c2)cc1S(=O)(=O)N1CCOCC1` (stereo not given), the inhibition was 15.2%.

On to `O=C(NNc1nc(N2CCCC2)nc(N2CCCC2)n1)c1ccccc1`, for which the inhibition is 16.9%.

For the compound `COc1ccc(C(C[N+](=O)[O-])n2nc(C)cc2C)cc1` (stereo not given), the inhibition is 104% (active).

For `Oc1ccc(-c2nc3ccccc3nc2-c2ccc(O)cc2O)c(O)c1`, the inhibition was 6.66%.

For the compound `O=C(NC1=CC(=O)c2ccccc2C1=O)c1ccccc1`, the inhibition was 54.3%.

As for `O=C(CSc1ccc(-c2ccc(-n3cccn3)cc2)nn1)Nc1ccc([N+](=O)[O-])cc1`, the inhibition is 2.41%.

Regarding `O=C(CN1C(=O)NC2(CCCCCCC2)C1=O)NCc1ccc(F)cc1`, the inhibition was 12.2%.

For the compound `S=c1[nH]nc(-c2cc(-c3ccccc3)n[nH]2)n1/N=C/c1c2ccccc2cc2ccccc12`, the inhibition was -28.2%.
